Source: PubChem BioAssay (NCI)
About 83,000 compounds went through this panel and 20% of them were active in at least one assay; those are over-represented in the sample as a whole.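 Percent growth is the endpoint: 0 to 100 indicates growth inhibition (40 means 60% inhibition), 0 means no net growth, and negative values indicate cell death.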 Values without a mark were called inactive. The source made the active and inactive calls. The calls were made as follows: active = growth percent below 10; inactive = the rest.

Key:
Assay in all cases: NCI-60 one-dose screen, 48 h (100 = growth as untreated, 0 = no growth, -100 = all killed)
Conditions in all cases: 10 µM
K-562 leukemia = tested on: K-562 leukemia
MALME-3M melanoma = tested on: MALME-3M melanoma
MDA-MB-231 breast = tested on: MDA-MB-231 breast
RXF 393 renal = tested on: RXF 393 renal
SF-268 CNS = tested on: SF-268 CNS
SF-295 CNS = tested on: SF-295 CNS
SF-539 CNS = tested on: SF-539 CNS
UACC-257 melanoma = tested on: UACC-257 melanoma
M14 melanoma = tested on: M14 melanoma
HCT-15 colon = tested on: HCT-15 colon
SNB-75 CNS = tested on: SNB-75 CNS
SNB-19 CNS = tested on: SNB-19 CNS
U251 CNS = tested on: U251 CNS
PC-3 prostate = tested on: PC-3 prostate
SK-MEL-5 melanoma = tested on: SK-MEL-5 melanoma
UACC-62 melanoma = tested on: UACC-62 melanoma
LOX IMVI melanoma = tested on: LOX IMVI melanoma
SK-MEL-28 melanoma = tested on: SK-MEL-28 melanoma
SK-MEL-2 melanoma = tested on: SK-MEL-2 melanoma
HT29 colon = tested on: HT29 colon

SMILES	growth (K-562 leukemia)	growth (MALME-3M melanoma)	growth (MDA-MB-231 breast)	growth (RXF 393 renal)	growth (SF-268 CNS)	growth (SF-295 CNS)	growth (SF-539 CNS)	growth (UACC-257 melanoma)	growth (M14 melanoma)	growth (HCT-15 colon)	growth (SNB-75 CNS)	growth (SNB-19 CNS) [%]	growth (U251 CNS)	growth (PC-3 prostate)	growth (SK-MEL-5 melanoma)	growth (UACC-62 melanoma)	growth (LOX IMVI melanoma)	growth (SK-MEL-28 melanoma)	growth (SK-MEL-2 melanoma)	growth (HT29 colon)
CCOC(=O)C1CCc2c(ccc3ccccc23)N1CCC#N (stereo unspecified)	55.5%	80.2%	91.5%	89%	113%	88%	110%	104%	93.3%	91.9%	74.2%	99	89.7%	84.9%	89.2%	91%	85.7%	91.2%	134%	–
CC(C)(Cl)CCC1=C(Cl)C(=O)c2ccccc2C1=O	-20% (active)	128%	34.1%	28.8%	65.7%	105%	37.4%	39.2%	63.9%	22.7%	30.7%	–	49.9%	32.8%	-34.8% (active)	2.45% (active)	20.6%	56.9%	–	115%
Cc1ccc(Nc2nnc(-c3cc(-c4ccncc4)n(-c4ccccc4)n3)s2)cc1	27%	74.8%	18.9%	57.5%	113%	21.9%	91.6%	110%	61.9%	9.74% (active)	116%	–	65.6%	56.1%	67.7%	83.9%	58.5%	106%	92.4%	36.9%
COc1ccc(Nc2ncnc3c2c(SC)nn3-c2ccccc2)cc1	94%	93%	93.4%	81.3%	95.1%	88.7%	99.3%	106%	94.4%	89.2%	65.8%	–	84.1%	70.4%	94.8%	86.4%	92.7%	99.1%	86.8%	87.2%
CN(C)Cc1cn(-c2ncc(-c3ccc(C(F)(F)F)cc3)c(NC3CCCCCC3)n2)nn1	38.2%	73.5%	89.5%	93.6%	88.5%	94.3%	99.3%	82.8%	84.5%	94.1%	72.9%	–	73.3%	77.5%	80.6%	97.6%	95.7%	97.4%	–	31%
COc1cc(NC(=O)CCSc2nc3ccc(C)cc3c(=O)n2Cc2ccccc2)cc(OC)c1OC	78%	33.8%	52.5%	36.4%	40.4%	59.4%	33.5%	57.1%	87.4%	76.5%	-13.9% (active)	73.3	–	83%	90.6%	–	71.6%	74%	52.6%	78.9%
c1ccc(CSc2nnc3c4c5c(sc4nc(-c4cccnc4)n23)CCCCCC5)cc1	21.7%	16.2%	71.4%	83.3%	57%	45.1%	79.7%	35%	45%	94.2%	74.1%	–	16.8%	9.01% (active)	-46% (active)	34.9%	60.1%	49.2%	–	22.4%
COc1cc2cc3c(nc2cc1OC)CCN3Cc1ccc(NC(=O)c2ccc(Cl)c(C(F)(F)F)c2)cc1	94.7%	68.8%	85.4%	94.5%	102%	92.8%	81.1%	86.6%	104%	95.8%	61.7%	–	84.6%	69.6%	85%	79.9%	89.9%	97.9%	108%	105%
Clc1ccc(-c2cn(-c3ccccc3)c(-c3ccccc3)n2)c(Cl)c1	24.8%	-43.3% (active)	-11.7% (active)	41.3%	-26.7% (active)	19.5%	-22.2% (active)	52.2%	16.7%	-71.4% (active)	-83.3% (active)	–	-100% (active)	-98.3% (active)	68.1%	37%	-76.3% (active)	6.05% (active)	–	-100% (active)
Nc1nc(N=Nc2ccc(O)cc2)cc(=O)[nH]1	106%	96.4%	98.7%	74.4%	111%	94.9%	96.6%	112%	101%	101%	119%	–	93.6%	104%	96.6%	101%	93.7%	106%	144%	123%
Cn1c([N+](=O)[O-])cnc1/C=C1\Oc2cc(Cl)ccc2C1=O	35.8%	-56.7% (active)	-27.7% (active)	-66.8% (active)	-37.4% (active)	38.5%	28%	-42% (active)	-34.7% (active)	3.55% (active)	65.6%	15.6	–	-12.5% (active)	-77.4% (active)	7.22% (active)	-60.3% (active)	-9.7% (active)	-55.2% (active)	-25.4% (active)
CCOC(=O)N1C=CC2C=CC1C1C=CC=CC2N1C(=O)OCC (stereo unspecified)	47.8%	94.8%	87%	86.8%	101%	116%	81.2%	87.7%	89.5%	86.2%	80.4%	–	93.5%	90.1%	84.1%	91.6%	102%	87.8%	90.9%	94.8%
COc1cc(-c2cc(/C=C3\C(=O)Nc4cc(Cl)ccc43)[nH]n2)cc(OC)c1OC	23.4%	-22.9% (active)	34.2%	75.3%	56.7%	32.6%	48.9%	78%	19.6%	13.6%	-5.23% (active)	46.7	40.4%	4.7% (active)	-49.5% (active)	-51.5% (active)	6.79% (active)	19.9%	51.9%	–
COc1ccc(-c2nn(-c3cccc(NC(=O)c4ccc(Cl)c(Cl)c4)c3)cc2-c2ccncc2)cc1Cl	36.3%	58.4%	78%	65.9%	89.8%	65%	72.2%	86.9%	75.6%	75.2%	74.8%	–	64%	48.6%	78.8%	83.7%	91.2%	75.3%	–	78.2%
O=C(Nc1cccc(-n2cc(-c3ccncc3)c(-c3cc(O)cc(Cl)c3)n2)c1)c1cc(C(F)(F)F)cc(C(F)(F)F)c1	20.4%	61.7%	-34.6% (active)	-10.3% (active)	69.4%	15%	75.5%	71%	24.5%	30.1%	52.7%	–	–	21.7%	64.5%	69.3%	10.5%	63.6%	57.8%	19.7%
Cc1cc(Cc2cc(C)c(O)c(C)c2)cc(C)c1O	13.2%	46.5%	59.6%	58.1%	64.1%	42.6%	37.2%	51.5%	29.9%	38.2%	48%	66.6	–	75.1%	38.9%	53.2%	43.5%	70%	6.12% (active)	88.1%
O=C(Nc1cccc(-n2cc(-c3ccncc3)c(-c3cc(O)cc(Cl)c3)n2)c1)c1ccc(N2CCOCC2)c(C(F)(F)F)c1	-15.5% (active)	-26.9% (active)	-48% (active)	-45.6% (active)	52.7%	-35.4% (active)	2.4% (active)	9.38% (active)	-20.7% (active)	6.25% (active)	23.1%	12.1	-9.64% (active)	19.1%	32.2%	10.8%	-48.7% (active)	-52.4% (active)	22.9%	–
